Data: PubChem BioAssay (NCATS)
Results filed as inconclusive are left out. Entries that show only a call come without a potency. Activity calls are given as the source filed them. Unless noted, calls come from the whole dose curve; as a rule, active = well fitted curve in the direction sought with a large enough effect; inconclusive = small, poorly fitted or top-dose-only effect, or another doubt; inactive = no such curve, though single readings can be large; an effect the other way counts as inactive or inconclusive.

Assays:
[1] = qHTS assay for measurement of the activity of small molecule inhibitors on Zika virus induced Caspase-3 activity in human iPSC derived neural progenitor cells (hNPCs) (AID 1224857); conditions: hNPCs ZIKV-induced caspase-3/7, Caspase-Glo luminescence, 6 h; series mostly up to 45.7 µM; note: nearly all actives have a fitted effect of over 65% in size
In short: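 After overnight (16–20 h) culture at 350 cells/well, hNPCs get compound, then ZIKV 2 FFU/cell one hour later. Six hours on, Caspase-Glo 3/7 is added and luminescence measured.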

[2] = qHTS assay for measurement of the activity of small molecule inhibitors on Zika virus induced Caspase-3 activity in human astrocytoma cells (AID 1224859); conditions: SNB-19 ZIKV-induced caspase-3/7, luminescence, 6 h; series mostly up to 45.7 µM
In short: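 Inhibition of Zika-induced caspase-3/7 activity: SNB-19 cells, 1 h compound pretreatment, ZIKV 2 FFU/cell for 6 h at 37 C, Caspase-Glo luminescence read-out.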

[3] = qHTS profiling for inhibitors of Plasmodium falciparum (3D7) proliferation (AID 743322; call rule not given here;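 note: infected erythrocytes exposed to compound for 72 h before lysis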); conditions: P. falciparum 3D7 proliferation; at 28.7 µM (top of the series)
In short: (§1)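 Erythrocytes infected with P. falciparum (0.3% parasitemia, 2.5% hematocrit) incubated with compounds 72 h at 37 C, 5% CO2. Lysis with saponin/Triton buffer containing SYBR Green I, overnight at room temperature in the dark; DNA fluorescence (485/535 nm) normalised to 0.29 uM artemisinin and DMSO.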

[4] = qHTS profiling for inhibitors of Plasmodium falciparum (DD2) proliferation (AID 743323; call rule not given here); conditions: lower = more inhibition; at 28.7 µM (top of the series)
In short: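 Parasite proliferation measured via DNA-dye fluorescence, as uninfected erythrocytes lack DNA. Cultures at 0.3% parasitemia and 2.5% hematocrit incubated 72 h with compound; signal scaled between vehicle and 0.29 uM artemisinin wells.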

[5] = qHTS assay for cell viability of the p53RE-bla HCT-116 cell line (AID 743292); conditions: p53RE-bla HCT-116 viability, ATP luminescence, 16 h; series mostly up to 95 µM; note: nearly all actives have a fitted effect of over 55% in size
In short: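 CellSensor p53RE-bla HCT-116 cells, 4,000/well, preincubated 5 h at 37 C, then exposed to compounds in DMSO for 16 h at 37 C. Viability read as CellTiter-Glo luminescence (intracellular ATP) after 30 min at room temperature.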

[6] = qHTS profiling of the MIPE4 collection as inhibitors of Plasmodium falciparum (3D7) proliferation (AID 743344; call rule not given here); conditions: P. falciparum 3D7 in erythrocytes, SYBR Green DNA fluorescence, 72 h; at 28.5 µM (top of the series)
In short: as §1

[7] = qHTS profiling of the MIPE4 collection as inhibitors of Plasmodium falciparum (DD2) proliferation (AID 743345; call rule not given here); conditions: P. falciparum Dd2 in erythrocytes, SYBR Green DNA, 72 h; at 28.5 µM (top of the series)
In short: as §1

[8] = qHTS profiling of the MIPE4 collection as inhibitors of Plasmodium falciparum (DD2) proliferation (Rep 2) (AID 743346; call rule not given here); conditions: P. falciparum Dd2 in erythrocytes, SYBR Green DNA, 72 h; at 28.5 µM (top of the series)
In short: as §1

[9] = qHTS profiling of the MIPE4 collection as inhibitors of Plasmodium falciparum (HB3) proliferation (AID 743347; call rule not given here); conditions: P. falciparum HB3 in erythrocytes, SYBR Green DNA, 72 h; at 28.5 µM (top of the series)
In short: as §1

[10] = qHTS profiling for inhibitors of Plasmodium falciparum (HB3) proliferation (AID 743324); conditions: Plasmodium falciparum HB3 blood-stage proliferation; at 28.7 µM (top of the series)
In short: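 P. falciparum HB3 grown in erythrocytes (0.3% parasitemia, 2.5% hematocrit final) with compound for 72 h at 37 C, 5% CO2. Parasite DNA detected by SYBR Green after saponin/triton lysis overnight; normalized to 0.29 uM artemisinin and DMSO.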

SMILES: COc1ccc(OC)c(C(O)C(C)N)c1 (stereo not drawn)
- Potency [1]: inactive
- outcome [2]: inactive

SMILES: CCn1cnc2c(Nc3cccc(Cl)c3)nc(N[C@@H]3CCCC[C@@H]3N)nc21
- Potency [1]: inactive
- outcome [2]: inactive

SMILES: NC(=O)COc1c(F)cc(SCCNS(=O)(=O)c2ccccc2)cc1F
- Potency [1]: inactive
- outcome [2]: inactive

SMILES: CCCC[N+]1(C)C2CC(OC(=O)[C@H](CO)c3ccccc3)CC1C1OC12 (stereo partly drawn)
- Potency [1]: inactive
- outcome [2]: inactive

SMILES: NCCc1ccc(S(=O)(=O)F)cc1
- Potency [1]: inactive
- outcome [2]: inactive

SMILES: NCC(O)c1cc(O)c(O)cc1F (stereo not drawn)
- Potency [1]: inactive
- outcome [2]: inactive

SMILES: CN1CCc2cccc(Cl)c2CC1
- Potency [1]: inactive
- outcome [2]: inactive

SMILES: N[C@@H](Cn1oc(=O)[nH]c1=O)C(=O)O
- Potency [1]: inactive
- outcome [2]: inactive

SMILES: CCCN(CCC)C1Cc2cc(OC)c(OC)cc2C1
- Potency [1]: inactive
- outcome [2]: inactive

SMILES: CCS(=O)(=O)Nc1cccc(C(=C2CCCCC2)c2cnc[nH]2)c1
- Potency [1]: inactive
- outcome [2]: inactive

SMILES: CC(C)(C)c1o[nH]c(=O)c1CC(N)C(=O)O (stereo not drawn)
- Potency [1]: inactive
- outcome [2]: inactive

SMILES: CCCN(CCC)[C@H]1CCc2c(F)ccc(O)c2C1
- Potency [1]: inactive
- outcome [2]: inactive

SMILES: NCC(CP(=O)(O)O)c1ccc(Cl)cc1 (stereo not drawn)
- Potency [1]: inactive
- outcome [2]: inactive

SMILES: CP(=O)(O)C1=CCNCC1
- Potency [1]: inactive
- outcome [2]: inactive

SMILES: COc1ccc2[nH]c3c(c2c1)CCNC3
- Potency [1]: inactive
- outcome [2]: inactive

SMILES: c1ccc2c(N3CCNCC3)cccc2c1
- Potency [1]: inactive
- outcome [2]: inactive

SMILES: C[N+](C)(C)CC#CCN1CCCC1=O
- Potency [1]: inactive
- outcome [2]: inactive

SMILES: C=CCN1CCC23c4c5ccc(O)c4O[C@H]2C(=O)CC[C@@]3(O)C1C5 (stereo partly drawn)
- Potency [1]: inactive
- outcome [2]: inactive

SMILES: c1ccc2c(c1)[I+]c1ccccc1-2
- Potency [1]: inactive
- outcome [2]: inactive

SMILES: Cc1c2ccncc2c(C)c2c1[nH]c1ccccc12
- Potency [1]: inactive
- outcome [2]: inactive

SMILES: C[C@H](N)CN1CCc2ccc(Br)cc21
- remaining parasite growth % (stronger effect = lower value) [3]: 99.2%
- activity, percent of control [4]: 24.2%
- Potency [1]: inactive
- outcome [2]: inactive

SMILES: CC(C)(C)c1cc(C=C(C#N)C#N)cc(C(C)(C)C)c1O
- Potency [1]: inactive
- outcome [2]: inactive

SMILES: CCCN1CC[C@@H]2c3cc(O)ccc3CC[C@@H]21
- Potency [1]: inactive
- outcome [2]: inactive

SMILES: CCCN1CCC[C@@H](c2cccc(O)c2)C1
- Potency [1]: inactive
- outcome [2]: inactive

SMILES: NC(=O)CI
- Potency [1]: inactive
- outcome [2]: inactive

SMILES: COc1ccc2c(c1O)-c1cccc3c1[C@@H](C2)N(C)CC3
- Potency [1]: inactive
- outcome [2]: inactive

SMILES: CC(N)Cc1c[nH]c2ccc(OCc3cccs3)cc12 (stereo not drawn)
- Potency [1]: inactive
- outcome [2]: inactive

SMILES: CC(N)c1cccc(Cl)c1Cl (stereo not drawn)
- Potency [1]: inactive
- outcome [2]: inactive

SMILES: Oc1ccc2c3c1O[C@H]1c4oc5ccccc5c4C[C@@]4(O)C(C2)N(CC2CC2)CCC314 (stereo partly drawn)
- Potency [1]: inactive
- outcome [2]: inactive

SMILES: OCc1cnc[nH]1
- Potency [1]: inactive
- outcome [2]: inactive

SMILES: CO[C@H]1CC=C2CCN3CCC4=C(CC(=O)OC4)[C@]23C1
- Potency [1]: inactive
- outcome [2]: inactive

SMILES: Nc1ccc(CCN2CCN(c3cccc(C(F)(F)F)c3)CC2)cc1
- Potency [1]: inactive
- outcome [2]: inactive

SMILES: CCOC(=O)c1ncn2c1[C@@H]1CCCN1C(=O)c1cc(OC)ccc1-2
- Potency [1]: inactive
- outcome [2]: inactive

SMILES: O=C1C=CC(=O)C=C1
- Potency [5]: inactive
- Potency [1]: inactive
- outcome [2]: inactive

SMILES: NNC(N)=O
- Potency [5]: inactive
- Potency [1]: inactive
- outcome [2]: inactive

SMILES: C[C@]12Cc3cn4c(nc3C=C1CCC1C2CC[C@@]2(C)[C@H]1CC[C@@]2(O)C#N)nc1ccccc14 (stereo partly drawn)
- Potency [1]: inactive
- outcome [2]: inactive

SMILES: C[N+](C)(C)CCOC(=O)CBr
- Potency [1]: inactive
- outcome [2]: inactive

SMILES: O=[N+]([O-])c1cc(O)c(O)c([N+](=O)[O-])c1
- Potency [1]: inactive
- outcome [2]: inactive

SMILES: CN1CCc2cc(O)cc3c2[C@H]1Cc1ccc(O)c(O)c1-3
- Potency [1]: inactive
- outcome [2]: inactive

SMILES: OC1CCCCC1N1CCC(c2ccccc2)CC1 (stereo not drawn)
- Potency [1]: inactive
- outcome [2]: inactive

SMILES: NC(N)=NOCC[C@H](N)C(=O)O
- Potency [1]: inactive
- outcome [2]: inactive

SMILES: CN1C2CCC1CC(OC(c1ccccc1)c1ccccc1N)C2 (stereo not drawn)
- Potency [1]: inactive
- outcome [2]: inactive

SMILES: N=C(N)c1ccc(CS(=O)(=O)F)cc1
- Potency [1]: inactive
- outcome [2]: inactive

SMILES: Oc1ccc2c3c1O[C@H]1c4[nH]c5ccccc5c4C[C@@]4(O)C(C2)N(CC2CC2)CCC314 (stereo partly drawn)
- parasite growth, % of DMSO control [6]: 5.78%
- parasite growth remaining, % of DMSO control (lower = more inhibition) [7]: 28.3%
- parasite growth, % of control (lower = inhibition) [8]: 12.6%
- growth, % of control [9]: 5.24%
- Potency [1]: inactive
- outcome [2]: inactive

SMILES: CCCN(CCC)[C@@H]1CCc2cccc(O)c2C1
- Potency [1]: inactive
- outcome [2]: inactive

SMILES: O=[N+]([O-])/C=C/c1ccc2c(c1)OCO2
- Potency [1]: inactive
- outcome [2]: inactive

SMILES: NC(CCCCCP(=O)(O)O)C(=O)O (stereo not drawn)
- Potency [1]: inactive
- outcome [2]: inactive

SMILES: C[C@H](N)Cc1cccc(C(F)(F)F)c1
- Potency [1]: inactive
- outcome [2]: inactive

SMILES: C[N+]1(C)CCN(c2ccccc2)CC1
- Potency [1]: inactive
- outcome [2]: inactive

SMILES: CC1(C(=O)O)C2CCC(O2)C1(C)C(=O)O (stereo not drawn)
- Potency [1]: inactive
- outcome [2]: inactive

SMILES: CCCN1CCc2cc(O)cc3c2[C@H]1Cc1ccc(O)c(O)c1-3
- Potency [1]: inactive
- outcome [2]: inactive

SMILES: O=S1(=O)N(CCN2CC=C(c3c[nH]c4cc(F)ccc34)CC2)c2cccc3c2N1CCC3
- Potency [1]: inactive
- outcome [2]: inactive

SMILES: C#CCN[C@H](C)Cc1ccccc1
- Potency [1]: inactive
- outcome [2]: inactive

SMILES: CC(=O)c1c(O)c(C)c(O)c(Cc2c(O)c3c(c(C(=O)/C=C/c4ccccc4)c2O)OC(C)(C)C=C3)c1O
- remaining parasite growth % (stronger effect = lower value) [3]: -0.946%
- activity, percent of control [4]: -0.827%
- remaining proliferation (% of control), lower = more inhibition [10]: -2.57%
- Potency [1]: inactive
- outcome [2]: inactive

SMILES: NC(Cc1ccc(N(CCCl)CCCl)cc1)C(=O)O (stereo not drawn)
- remaining parasite growth % (stronger effect = lower value) [3]: 34.1%
- activity, percent of control [4]: 18.8%
- remaining proliferation (% of control), lower = more inhibition [10]: 9.39%

SMILES: C[N+]1(C)[C@@H]2CC(OC(=O)[C@H](CO)c3ccccc3)C[C@H]1[C@H]1O[C@@H]12 (stereo partly drawn)
- parasite growth remaining, % of DMSO control (lower = more inhibition) [7]: 91.7%
- growth, % of control [9]: 86.8%
- Potency [1]: inactive

SMILES: C/C(=C\c1csc(C)n1)[C@@H]1C[C@@H]2O[C@]2(C)CCC[C@H](C)[C@H](O)[C@@H](C)C(=O)C(C)(C)[C@@H](O)CC(=O)O1
- remaining parasite growth % (stronger effect = lower value) [3]: 11%
- activity, percent of control [4]: 13%
- remaining proliferation (% of control), lower = more inhibition [10]: 14.1%
